According to PubChem BioAssay (NCI):
Compounds without any hit were thinned out: in the full panel of roughly 83,000, 20% have a hit.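 In brief: 96-well plates, 48 h treatment, single concentration, percent growth endpoint.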 Values without a mark were called inactive. The source made the active and inactive calls. The calls were made as follows: active = growth percent below 10; inactive = the rest.

What was measured:
Experiment in all cases: NCI-60 one-dose screen, 48 h (100 = growth as untreated, 0 = no growth, -100 = all killed)
NCI-H23 lung = settings: 10 µM unless noted
NCI-H226 lung = settings: 10 µM unless noted
DU-145 prostate = settings: 10 µM unless noted
MDA-MB-231 breast = settings: 10 µM unless noted
SF-268 CNS = settings: 10 µM unless noted
M14 melanoma = settings: 10 µM unless noted
HCT-15 colon = settings: 10 µM
SNB-75 CNS = settings: 10 µM unless noted
U251 CNS = settings: 10 µM unless noted
PC-3 prostate = settings: 10 µM unless noted
UACC-62 melanoma = settings: 10 µM unless noted
OVCAR-8 ovarian = settings: 10 µM unless noted
OVCAR-5 ovarian = settings: 10 µM unless noted
SK-OV-3 ovarian = settings: 10 µM unless noted
OVCAR-3 ovarian = settings: 10 µM unless noted
NCI/ADR-RES ovarian = settings: 10 µM unless noted
MDA-MB-435 melanoma = settings: 10 µM unless noted
MCF7 breast = settings: 10 µM unless noted
HCT-116 colon = settings: 10 µM unless noted
KM12 colon = settings: 10 µM unless noted

SMILES | growth (NCI-H23 lung) | growth (NCI-H226 lung) | growth (DU-145 prostate) [%] | growth (MDA-MB-231 breast) | growth (SF-268 CNS) | growth (M14 melanoma) | growth (HCT-15 colon) | growth (SNB-75 CNS) | growth (U251 CNS) | growth (PC-3 prostate) | growth (UACC-62 melanoma) | growth (OVCAR-8 ovarian) [%] | growth (OVCAR-5 ovarian) | growth (SK-OV-3 ovarian) [%] | growth (OVCAR-3 ovarian) | growth (NCI/ADR-RES ovarian) | growth (MDA-MB-435 melanoma) | growth (MCF7 breast) [%] | growth (HCT-116 colon) | growth (KM12 colon)
OC1(c2ccc(Cl)cc2Cl)c2ccccc2C2=NCCN21 (stereo not given) | 88.5% | 71.3% | 109 | 85.2% | 103% | 102% | 101% | 94.2% | 89.5% | 79% | 94% | 102 | 94.4% | 89.5 | 85.6% | 96.3% | 98% | 96.4 | 78.8% | 101%
C[C@]12CC[C@@H]3c4ccc(OC(=O)Cc5ccc(N(CCCl)CCCl)cc5)cc4CC[C@H]3[C@@H]1CC[C@@H]2OC(=O)Cc1ccc(N(CCCl)CCCl)cc1 | 119% | 92.6% | 103 | 102% | 108% | 107% | 113% | 84.7% | 107% | 84.8% | 88% | 109 | 105% | 126 | 109% | 55.9% | 112% | 120 | 104% | 111%
CCC(C)[C@H]1O[C@]2(C=C[C@@H]1C)C[C@@H]1C[C@@H](C/C=C(\C)[C@@H](OC3C[C@H](OC)C(O[C@H]4C[C@H](OC)[C@@H](O)[C@H](C)O4)[C@H](C)O3)[C@@H](C)/C=C/C=C3\CO[C@@H]4[C@H](O)C(C)=C[C@@H](C(=O)O1)[C@]34O)O2 (stereo not given in full) | 5.82% (active) | -15.6% (active) | 11.4 | -58.2% (active) | 1.66% (active) | -46.7% (active) | -20.2% (active) | 3.26% (active) | -16% (active) | -5.32% (active) | -35% (active) | 12.5 | -31.8% (active) | 12.6 | -72.3% (active) | 7.16% (active) | -31.6% (active) | 10.4 | -81.1% (active) | -12.3% (active)
